Consider eight compounds from PubChem BioAssay (NCI).

Assay in all cases: NCI-60 one-dose screen, 48 h (100 = growth as untreated, 0 = no growth, -100 = all killed)
For experiment [1], the system named is HCT-15 colon. The following applies: 10 µM.
The test system of experiment [2] is HT29 colon. The following applies: 10 µM.
The test system of experiment [3] is SNB-75 CNS. Conditions: 10 µM.
The test system of experiment [4] is SNB-19 CNS. Conditions: 10 µM.
The test system of experiment [5] is U251 CNS. Conditions: 10 µM unless noted.
The test system of experiment [6] is PC-3 prostate. The following applies: 10 µM.
Experiment [7] concerns UACC-62 melanoma.
In experiment [8] the test system is LOX IMVI melanoma. Conditions: 10 µM unless noted.
In experiment [9] the test system is SK-MEL-28 melanoma. The following applies: 10 µM.
Experiment [10] concerns EKVX NSCLC. The following applies: 10 µM.
Experiment [11] has as its system UO-31 renal. The following applies: 10 µM.
Experiment [12] relates to TK-10 renal.
Experiment [13] concerns ACHN renal. The following applies: 10 µM.
The subject of experiment [14] is A498 renal. The following applies: 10 µM.
In experiment [15] the test system is CCRF-CEM leukemia. The following applies: 10 µM.
Experiment [16] has as its system MOLT-4 leukemia. The following applies: 10 µM.
Experiment [17] has as its system SK-MEL-2 melanoma. Conditions: 10 µM.
Experiment [18] concerns CAKI-1 renal. The following applies: 10 µM.
The test system of experiment [19] is SN12C renal. Conditions: 10 µM.

Several values for one entry are separate records, joined by “and”; a condition that tells them apart may be missing. Equal values may be shown once. The panel holds about 83,000 compounds, 20% with a hit somewhere; the sample as a whole holds those more often.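 For each line, cells grew in 96-well plates with the test compound present at a single concentration for 48 hours.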 Activity calls are given as the source filed them. Rule for the calls: active = growth percent below 10; inactive = the rest.

Take `NNc1c2ccccc2nc2ccccc12`: the growth in experiment [1] was 35.1% (inactive); in experiment [2], 34.5% (inactive); in experiment [3], 55% (inactive); in experiment [4] it was 56.9% (inactive); in [5] it was 48% (inactive); in experiment [6], 50.7% (inactive). Besides, the growth was 45.2% (inactive) in experiment [7] (10 µM); 58.7% (inactive) in experiment [8]; 76.7% (inactive) in experiment [9]; 58.3% (inactive) in [10]; 61.4% (inactive) in experiment [11]; 45.4% (inactive) in experiment [12] (10 µM). The growth in experiment [13] is 46.7% (inactive); in experiment [14], 49.3% (inactive); in [15], 37.7% (inactive); in [16] it was 29% (inactive).
As for `Cc1cc(O)c(C(C)C)cc1Cl`, the growth in experiment [1] is 106% (inactive); in experiment [2], 103% (inactive); in [3], 93.2% (inactive); in [4] it was 103% (inactive); in experiment [5] it was 101% (inactive); in [6], 101% (inactive). Also, the growth in experiment [7] (10 µM) is 103% (inactive); in experiment [8] it was 98.3% (inactive); in [9], 105% (inactive); in experiment [17] it was 117% (inactive); in experiment [10], 103% (inactive); in experiment [11] it was 89.8% (inactive). Moreover, the growth in experiment [12] (10 µM) is 97.6% (inactive); in experiment [13], 106% (inactive); in [18], 99.7% (inactive); in experiment [14], 118% (inactive); in experiment [15], 104% (inactive); in [16] it was 99% (inactive).
For the compound `CC(C)C1=C(O)C2=C(C(=O)C1=O)C1(C)CCCC(C)(C)C1CC2O` (configuration not stated), the growth in [7] (100 µM) is -73.2% (active) and -96.5% (active); in [12] (100 µM), 18.6% (inactive) and -89% (active).
On to `O=C1C=CC(=CC=C2C=CN(CCCCCCCCCCCO)C=C2)C=C1`, for which the growth in experiment [1] was 89.8% (inactive); in experiment [2], 22.5% (inactive); in experiment [3], 53.4% (inactive); in experiment [5], 25% (inactive); in experiment [6], 17.5% (inactive); in experiment [7] (10 µM), 29.6% (inactive). The growth in experiment [8] is 18.8% (inactive); in experiment [9], 37.6% (inactive); in experiment [17] it was 33.5% (inactive); in [10], 26.3% (inactive); in experiment [12] (10 µM), 58.8% (inactive); in [13], 90.9% (inactive). The growth in experiment [18] was 90.4% (inactive); in [14], 95.1% (inactive); in [15], 29.5% (inactive); in experiment [16], 41.9% (inactive).
Take `Cc1cc(NS(=O)(=O)c2ccc(N=Nc3cc(N=Nc4ccc(S(=O)(=O)Nc5cc(C)nc(C)n5)cc4)c4c(NC(=O)C(Cl)Cl)cccc4c3OC(=O)C(Cl)Cl)cc2)nc(C)n1` (tested in a mixture with another compound): the growth in experiment [1] is 88.8% (inactive) and 84.2% (inactive); in [2], 118% (inactive); in experiment [3], 75.6% (inactive) and 61.7% (inactive); in experiment [4], 97.4% (inactive) and 95.7% (inactive); in experiment [5], 97.5% (inactive) and 97.7% (inactive); in [6], 97.4% (inactive) and 106% (inactive). The growth in [7] (10 µM) was 99.8% (inactive) and 95.8% (inactive); in [8] it was 92.6% (inactive) and 104% (inactive); in [9], 111% (inactive); in experiment [19], 100% (inactive) and 101% (inactive); in experiment [11] it was 68.9% (inactive) and 72.2% (inactive); in experiment [12] (10 µM), 148% (inactive) and 150% (inactive). In addition, the growth was 89.5% (inactive) and 94.4% (inactive) in experiment [13]; 96.7% (inactive) and 88.6% (inactive) in experiment [18]; 116% (inactive) and 101% (inactive) in experiment [14]; 95.3% (inactive) and 99.6% (inactive) in experiment [15]; 102% (inactive) and 105% (inactive) in [16].
`COc1c(O)cc2oc3cc(O)c(CC=C(C)C)c(O)c3c(=O)c2c1CC=C(C)C`: the growth in [1] was 24.1% (inactive); in experiment [2] it was 27.6% (inactive); in experiment [3], 82.7% (inactive); in [4] it was 96.4% (inactive); in experiment [5], 47.9% (inactive); in [6], 41.1% (inactive). In addition, the growth in experiment [8] is 0.237% (active); in [9], 87.8% (inactive); in experiment [17], 89.8% (inactive); in experiment [10], 54% (inactive); in experiment [19], 51.5% (inactive); in experiment [11] it was 49.3% (inactive). Moreover, the growth in experiment [12] (10 µM) was 89.1% (inactive); in [13], 58.8% (inactive); in [18], 56.2% (inactive); in experiment [14], 97.2% (inactive); in experiment [15], 47.8% (inactive); in experiment [16], 42.3% (inactive).
As for `O=C1NC(=O)c2cc([N+](=O)[O-])ccc21`, the growth in experiment [1] was 107% (inactive); in experiment [2], 109% (inactive); in experiment [4], 109% (inactive); in experiment [5] it was 109% (inactive); in experiment [6], 101% (inactive); in experiment [7] (10 µM), 102% (inactive). Besides, the growth is 104% (inactive) in experiment [8]; 120% (inactive) in experiment [9]; 107% (inactive) in experiment [17]; 103% (inactive) in [10]; 101% (inactive) in experiment [19]; 85.5% (inactive) in experiment [11]. Moreover, the growth was 99.3% (inactive) in experiment [12] (10 µM); 103% (inactive) in [13]; 86.4% (inactive) in experiment [18]; 99.2% (inactive) in experiment [14]; 45.3% (inactive) in experiment [15]; 96.9% (inactive) in experiment [16].
Take `CS(=O)(=O)OC1CC(n2ccc(=O)[nH]c2=O)OC1COC(c1ccccc1)(c1ccccc1)c1ccccc1` (configuration not stated): the growth is 93.7% (inactive) in experiment [1]; 96.1% (inactive) in experiment [2]; 103% (inactive) in experiment [3]; 99.8% (inactive) in [4]; 91.3% (inactive) in experiment [6]; 97.7% (inactive) in experiment [7] (10 µM). The growth in experiment [9] was 104% (inactive); in experiment [11] it was 81.5% (inactive); in [12] (10 µM), 105% (inactive); in [13], 103% (inactive); in experiment [18] it was 103% (inactive); in experiment [14], 107% (inactive).
